This is an account of results in PubChem BioAssay.

A short description of experiment [1]: inhibitors of TNFa-induced NFkB p65 translocation, primary screen, imaging, HUVEC, MLSMR starter and 10KST1 sets (AID 438;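 active means inhibition above 20% together with a positive visual image hit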;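 further: compound added about 3h40 before a 20 min TNFalpha stimulation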;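 on inhibition: signal is the nuclear over cytoplasmic p65 intensity ratio per well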). To be noted: HUVEC TNFa-induced p65 nuclear translocation; cell count: measured here: nuclei count (cytotoxicity indicator), at 2.08 µM; inhibition: at 2 µM, stronger effect = higher value, 0% TNFa-plus-vehicle, 100% no-TNFa wells.
Experiment [2] can be described thus: reduction of polyQ htt aggregates in cells – imaging, exon1htt(103Q)mCFP cells, high-content imaging, primary screen (AID 483;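 active means visual image review flags a hit and inhibition of aggregation exceeds 20%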;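 further: compound exposure lasted 3 days before fixation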;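 on nuclei count: percent of the per-plate median nuclei count of sample wells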). To be noted: exon1htt(103Q)mCFP cell line, aggregate imaging, at 2 µM; inhibition of aggregation: stronger effect = higher value; nuclei count: measured here: cell count, toxicity.
The nature of experiment [3]: endothelial E-selectin expression blockers – imaging, HUVEC, immunofluorescence, MLSMR starter and 10KST1 sets, primary screen (AID 487;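 active means visually confirmed hit in the image check and inhibition above 20%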;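 on inhibition: signal is fraction of cell area covered by stained E-selectin grains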;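 on nuclei count: 100% = median nuclei count of all wells on the same plate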). To be noted: HUVEC TNFalpha-induced E-selectin immunofluorescence imaging, at 2 µM; inhibition: stronger effect = higher value; nuclei count: measured here: cell number, toxicity.
Experiment [4] has as its target Voltage-gated potassium channel subunit beta-2 (Rattus norvegicus) (UniProt P62483). As to the kind of experiment: inhibitors of rat Kvbeta2 reductase activity – biochemical, NADPH fluorescence, primary screen (AID 622;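 active means fluorescence slope higher than the sample average by over 3 SD, cut at about -0.22 in these data, passing the limit was not always enough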;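 further: slope of raw intensity against log time taken from 70 to 1610 s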). To be noted: recombinant KvBeta, 4-cyanobenzaldehyde reduction, at 10 µM, stronger effect = higher value.
Experiment [5] shares this target. As to the kind of experiment: enhancers of rat Kvbeta2 NADPH turnover – biochemical, NADPH fluorescence, primary screen (AID 623;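 active means NADPH fluorescence slope more negative than the mean of all samples by about 3 SD, 99.7% confidence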;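 further: fluorescence intensity change per second fitted from 20 to 320 s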). To be noted: Recombinant KvBeta, NADPH fluorescence decrease slope, 10 min; at 10 µM; stronger effect = lower value.
Experiment [6] addresses Alpha-2C adrenergic receptor (Homo sapiens) (UniProt P18825). As to the kind of experiment: compounds altering alpha2C-coupled GIRK flux – cell-based, HEK293 alpha2C/GIRK1/2, thallium flux, primary screen (AID 624;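 active means fluorescence slope after compound addition differing from the mean of all screened samples at 99.7% confidence, in either direction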;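 further: slope of fluorescence ratio to pre-addition baseline per second over 15 to 24 s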). To be noted: thallium flux BTC fluorescence, at 10 µM, actives lie on both sides.
The nature of experiment [7]: blockers of RIG-like receptor reporter activation – cell-based, Sendai virus stimulus, luciferase, 10K MLSCN set, TLR/RLR signaling modifier project, primary screen (AID 602276;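 active means inhibition at or above 50% at 10 µM; inactive means inhibition below 50%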;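 further: firefly luciferase from ISG56 promoter only with Renilla not read in this screen; 0% = Sendai virus plus DMSO and 100% = medium plus DMSO without virus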). To be noted: HEK293 RL24 IRF3 luciferase reporter, at 10 µM, stronger effect = higher value.
Experiment [8] is described as follows: TLR3 IRF3 reporter activation blockers – cell-based, poly I:C stimulus, luciferase, 10K MLSCN set, primary screen (AID 602277). To be noted: HEK293-TLR3 RL24 IRF3 luciferase reporter, at 10 µM, stronger effect = higher value. In general terms: In a reporter assay the amount or activity of a reporter protein is the signal.

Molecules are shown by their SMILES. The source made the active and inactive calls.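 How the source made its calls, unless noted: active means inhibition of the reporter signal at or above 50%; inactive means inhibition below 50%.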

Voltage-gated potassium channel subunit beta-2 (Rattus norvegicus), sequence (P62483 whole entry, looked up): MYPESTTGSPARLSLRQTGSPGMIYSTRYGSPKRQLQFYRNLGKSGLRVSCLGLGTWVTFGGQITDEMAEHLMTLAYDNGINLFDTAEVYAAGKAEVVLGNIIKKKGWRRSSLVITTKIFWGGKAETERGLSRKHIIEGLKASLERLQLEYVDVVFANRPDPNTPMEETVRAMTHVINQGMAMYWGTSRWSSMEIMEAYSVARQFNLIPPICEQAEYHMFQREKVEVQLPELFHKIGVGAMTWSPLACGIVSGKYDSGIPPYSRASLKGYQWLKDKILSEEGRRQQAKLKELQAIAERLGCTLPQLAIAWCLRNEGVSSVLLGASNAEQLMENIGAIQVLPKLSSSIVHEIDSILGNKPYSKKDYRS
Alpha-2C adrenergic receptor (Homo sapiens), sequence (P18825 whole entry, looked up): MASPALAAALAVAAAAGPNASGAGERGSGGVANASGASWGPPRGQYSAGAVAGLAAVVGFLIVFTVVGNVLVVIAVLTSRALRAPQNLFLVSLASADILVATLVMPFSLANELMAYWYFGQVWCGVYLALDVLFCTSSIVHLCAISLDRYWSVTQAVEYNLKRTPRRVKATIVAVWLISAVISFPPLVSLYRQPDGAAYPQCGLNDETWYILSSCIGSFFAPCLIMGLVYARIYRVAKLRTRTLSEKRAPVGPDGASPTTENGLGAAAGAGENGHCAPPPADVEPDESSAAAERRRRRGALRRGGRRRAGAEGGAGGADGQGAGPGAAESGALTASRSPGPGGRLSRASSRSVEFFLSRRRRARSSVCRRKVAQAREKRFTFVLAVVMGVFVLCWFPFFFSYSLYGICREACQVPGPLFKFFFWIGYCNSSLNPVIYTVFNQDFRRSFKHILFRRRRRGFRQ

In the case of `O=C(Nc1cccnc1)c1ccc2c(c1)OCO2`, the cell count in experiment [1] worked out at 696. Besides, the inhibition in experiment [1] was -16.9% (inactive); in experiment [3], -9.7% (inactive); in experiment [7] it was -19.3% (inactive); in experiment [8], -49.8% (inactive). Also, in experiment [2], the inhibition of aggregation was 19.5% (inactive). Moreover, the figures for the nuclei count in experiment [2] and in experiment [3] were 80.6% and 110%, respectively. Further, in experiment [4], the fluorescence slope is -0.515 (inactive). Moreover, the NADPH fluorescence slope in experiment [5] is -3.5e-05 (inactive). The slope in experiment [6] was 0.00618 (inactive).
With `CC(C)c1nnc(NC(=O)C2CCCCC2)s1`, the cell count in experiment [1] came out at 571. Besides, the inhibition in experiment [1] is -5.2% (inactive); in experiment [3] it was 20.2% (inactive); in experiment [7], -16.4% (inactive); in experiment [8], -54.8% (inactive). The inhibition of aggregation in experiment [2] was 22.8% (inactive). In addition, the nuclei count is 40.4% in experiment [2] and 76.2% in experiment [3]. In experiment [4], the fluorescence slope was -0.421 (inactive). The NADPH fluorescence slope in experiment [5] is -6.4e-05 (inactive). In experiment [6], the slope was 0.00517 (inactive).
As to `COc1ccc(OC)c(C(=O)c2coc3ccc(O)c(CN4CCOCC4)c23)c1`, the cell count in experiment [1] turned out to be 282. Besides, the inhibition was 2.9% (inactive) in experiment [1], -28.2% (inactive) in experiment [3], 6.31% (inactive) in experiment [7] and 23% (inactive) in experiment [8]. Further, the inhibition of aggregation in experiment [2] was -12.4% (inactive). The nuclei count in experiment [2] came to 120%; in experiment [3] it was 109%. In addition, the fluorescence slope in experiment [4] was -0.561 (inactive). The NADPH fluorescence slope in experiment [5] was -9.1e-06 (inactive). The slope in experiment [6] is 0.00423 (inactive).
Take `COc1ccc(NC(=O)CS(=O)CC(=O)Nc2cc(Cl)ccc2OC)cc1` (stereo not drawn): the cell count in experiment [1] amounted to 485. Moreover, the inhibition was 10.5% (inactive) in experiment [1], -34.6% (inactive) in experiment [3], 13.1% (inactive) in experiment [7] and 28.4% (inactive) in experiment [8]. Also, the inhibition of aggregation in experiment [2] is 5.3% (inactive). Also, the nuclei count in experiment [2] worked out at 71.7%; in experiment [3] it was 96%. In experiment [4], the fluorescence slope is -0.362 (inactive). For the same compound, in experiment [5], the NADPH fluorescence slope was -6.2e-05 (inactive). Moreover, in experiment [6], the slope was 0.00691 (inactive).
Take `CCCC(=O)Nc1ccccc1-c1nnn(CC(=O)Nc2ccc(OC)cc2)n1`: the cell count in experiment [1] was 674. Also, the inhibition in experiment [1] is 21.5% (inactive); in experiment [3], -36.7% (inactive); in experiment [7] it was 14.1% (inactive); in experiment [8], 13.7% (inactive). Also, the inhibition of aggregation in experiment [2] is -11.7% (inactive). Also, the nuclei count in experiment [2] amounted to 115%; in experiment [3], 83.3%. The fluorescence slope in experiment [4] is -0.36 (inactive). Further, the NADPH fluorescence slope in experiment [5] is 1e-05 (inactive). The slope in experiment [6] was 0.0062 (inactive).
Turning to `Cc1cccc(-c2nc(CN3CCCC(C(=O)NC4CCCC4)C3)c(C)o2)c1` (stereo not drawn), the cell count in experiment [1] is 333. Besides, the inhibition in experiment [1] was -0.4% (inactive); in experiment [3], -15.2% (inactive); in experiment [7], 20.6% (inactive); in experiment [8] it was 16.3% (inactive). Besides, the inhibition of aggregation in experiment [2] is -3.8% (inactive). Moreover, the nuclei count in experiment [2] came out at 111%; in experiment [3], 103%. Moreover, the fluorescence slope in experiment [4] is -0.514 (inactive). In addition, the NADPH fluorescence slope in experiment [5] was -5.9e-06 (inactive). In addition, in experiment [6], the slope was 0.00415 (inactive).
`O=c1c2cc(N3CCOCC3)ccc2[nH]c(=S)n1CCCN1CCCC1`: in experiment [1], the cell count turned out to be 739. Also, the inhibition in experiment [1] is 3% (inactive); in experiment [3] it was -35% (inactive); in experiment [7] it was 3.61% (inactive); in experiment [8] it was 32.7% (inactive). The inhibition of aggregation in experiment [2] was 6.2% (inactive). The nuclei count in experiment [2] was determined as 105%; in experiment [3], 106%. Moreover, the fluorescence slope in experiment [4] is -0.0484 (active). Moreover, in experiment [5], the NADPH fluorescence slope is -1.6e-06 (inactive). In addition, the slope in experiment [6] is 0.00568 (inactive).
For `COc1cccc(C2=NOC(C(=O)N3CCN(c4ccccc4)CC3)C2)c1OC` (stereo not drawn), the cell count in experiment [1] was 471. The inhibition in experiment [1] is 15% (inactive); in experiment [3], 8% (inactive); in experiment [7], 19% (inactive); in experiment [8] it was 6.35% (inactive). Also, the inhibition of aggregation in experiment [2] is 6.5% (inactive). Moreover, the nuclei count worked out at 113% in experiment [2] and 99.4% in experiment [3]. In experiment [4], the fluorescence slope was -0.536 (inactive). Further, the NADPH fluorescence slope in experiment [5] is -8.8e-06 (inactive). In experiment [6], the slope is 0.00606 (inactive).
On to `O=C(Nc1cccc2ccccc12)N1CCN(c2ccccc2)CC1`, for which the cell count in experiment [1] was found to be 767. For the same compound, the inhibition in experiment [1] was -6.4% (inactive); in experiment [3] it was -12.2% (inactive); in experiment [7] it was 8.28% (inactive); in experiment [8], 15.2% (inactive). In experiment [2], the inhibition of aggregation is 26.6% (inactive). Further, the nuclei count in experiment [2] was determined as 94.9%; in experiment [3] it was 100%. Further, the fluorescence slope in experiment [4] was -0.525 (inactive). Moreover, in experiment [5], the NADPH fluorescence slope is -2.7e-05 (inactive). Besides, the slope in experiment [6] was 0.00612 (inactive).
On to `Cc1ccc(CSC2=NCCN2C(=O)C2CC2)cc1`, for which the cell count in experiment [1] was 221. The inhibition in experiment [1] is -0.8% (inactive); in experiment [3], -26.8% (inactive); in experiment [7], 11% (inactive); in experiment [8], 11.8% (inactive). Moreover, the inhibition of aggregation in experiment [2] was 7.2% (inactive). Also, the nuclei count stood at 100% in experiment [2] and 107% in experiment [3]. In addition, the fluorescence slope in experiment [4] is -0.604 (inactive). Besides, the NADPH fluorescence slope in experiment [5] was -2e-05 (inactive). Besides, in experiment [6], the slope is 0.00584 (inactive).
For the compound `COc1c(Br)cc2c(C)c(C(=O)O)oc2c1Br`, in experiment [1], the cell count turned out to be 472. Also, the inhibition was 3.5% (inactive) in experiment [1], -26.9% (inactive) in experiment [3], 9.89% (inactive) in experiment [7] and 18.8% (inactive) in experiment [8]. In addition, the inhibition of aggregation in experiment [2] is -9.2% (inactive). Also, the nuclei count in experiment [2] came out at 95.6%; in experiment [3], 112%. The fluorescence slope in experiment [4] is -0.443 (inactive). The NADPH fluorescence slope in experiment [5] is -0.000118 (inactive). The slope in experiment [6] is 0.00602 (inactive).
Consider `CC(C)(C)Nc1nc(NC(C)(C)C)nc(-n2ccnc2)n1`, for which the cell count in experiment [1] is 194. The inhibition is -0.8% (inactive) in experiment [1], 2.8% (inactive) in experiment [3], 14.6% (inactive) in experiment [7] and 29% (inactive) in experiment [8]. The inhibition of aggregation in experiment [2] was -0.1% (inactive). The nuclei count in experiment [2] came to 81.5%; in experiment [3], 91.6%. For the same compound, the fluorescence slope in experiment [4] was -0.443 (inactive). Further, the NADPH fluorescence slope in experiment [5] was 1.8e-05 (inactive). Besides, the slope in experiment [6] is 0.00537 (inactive).
Take `CC1CCCN(S(=O)(=O)c2coc(C(N)=O)c2)C1` (stereo not drawn): the cell count in experiment [1] turned out to be 697. Further, the inhibition in experiment [1] was -0.6% (inactive); in experiment [3] it was 1.5% (inactive); in experiment [7], 1.83% (inactive); in experiment [8] it was 25.1% (inactive). In addition, in experiment [2], the inhibition of aggregation is -15.4% (inactive). For the same compound, the nuclei count was 111% in experiment [2] and 95.6% in experiment [3]. Moreover, the fluorescence slope in experiment [4] was -0.6 (inactive). Also, the NADPH fluorescence slope in experiment [5] was -2.8e-05 (inactive). Also, the slope in experiment [6] was 0.00651 (inactive).

One may read the inhibition as the drop in the measured response relative to a control, in per cent.
